Bioassay records: PubChem, several laboratories
AF4-AF9 inh – inhibitors of AF4 peptide binding to AF9, primary screen, biochemical, AlphaScreen, biotin-AF4 peptide, FLAG-AF9, single point | Protein AF-9 (Homo sapiens), P42568 | 350,000 tested, 0.47% active | inhibition, % at 10 µM;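 active = every replicate reaching a set inhibition limit, whatever the replicate mean, cut at about 25% in these data; inconclusive = mean inhibition reaches that limit but some replicates miss it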
FGF22 binding-1 – binders of human FGF22 protein, primary screen, FGF22 synaptogenesis inhibitor project, biophysical, thermal shift, single point | 340,000 tested, 1.5% active | activity (Tm shift, normalised), % at 9.99 µM | recombinant FGF22 thermal shift, SYPRO orange fluorescence; percent of sucrose octasulfate shift, DMSO zero;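 active = mean Tm shift, scaled 0 neutral to 100 positive control, at about 1.3% or above, every replicate too, limit read from the data; inconclusive = no clear call, values can overlap the other calls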
Target sequence (Q9HCT0 whole entry, looked up): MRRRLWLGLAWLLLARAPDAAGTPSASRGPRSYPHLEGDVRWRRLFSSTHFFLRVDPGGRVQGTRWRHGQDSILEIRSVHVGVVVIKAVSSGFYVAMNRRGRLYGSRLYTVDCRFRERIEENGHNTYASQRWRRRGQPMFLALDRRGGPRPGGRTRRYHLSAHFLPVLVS
esBAF inh – Bmi1 luciferase reporter increase in mESCs, primary screen, esBAF inhibitor project, mouse ES cells, Bmi1 luciferase knock-in, single point | 350,000 tested, 2% active | 24 h; 100% = twice the neutral-well signal | reporter increase, % at 12.5 µM | AID 602393, 2012; in the data active = activation above about 40%; inconclusive = no clear call, values can overlap the other calls;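 also: a rise in the Bmi1 reporter signal indicates esBAF inhibition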
MITF TRPM1 HTS – activators of MITF-driven TRPM1 promoter reporter, primary screen, cell-based, SK-MEL-5, luciferase, single point; SK-MEL-5 TRPM1-promoter luciferase, 24 h; % of positive control, neutral wells = 0; activation, % at 12.5 µM; 300,000 tested, 0.75% active; AID 588334, 2011;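 active = mean activation of at least 80% with every replicate also reaching 80%; inconclusive = mean reaches 80% but some replicate falls short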
Wnt act – Wnt/beta-catenin pathway activators, primary screen, cell-based, plate reader, single point; 300,000 tested, 1.2% active; Wnt/beta-catenin reporter cell assay, activator; activation, % at 9.35 µM; in the data active = activation above about 30%, passing the limit was not always enough; inconclusive = no clear call, values can overlap the other calls
SMARCA2 activ – SMARCA2 (BRM) function activators, primary screen, cell-based, luminescence, high throughput; activation, % at 9.1 µM; MG213 cells, MMTV-luciferase reporter, dexamethasone, overnight; 370,000 tested, 1% active; in the data active = activation above about 7.8%
FGF22 binding-2 – binders of human FGF22 protein, dose response, FGF22 synaptogenesis inhibitor project, biophysical, thermal shift, cherry-pick retest. shares compounds with FGF22 binding-1. recombinant FGF22 thermal shift, SYPRO orange fluorescence. thermal shift activity, °C (ΔTm) at 38 µM. 1,000 tested, 2% active;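 active = fitted rise in melting shift crosses a set limit at or below the top valid dose tested; inconclusive = flat fit at mid-level activity, or a poor quality fit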
SYPRO no-protein – compound-only thermal shift signal without protein, dose response, artefact control for FGF22 binder project, biochemical, cherry-picked samples, RT-PCR instrument. shares compounds with FGF22 binding-1. compound-only SYPRO orange thermal shift counter-screen, no protein. AC50, µM (doses to about 38 µM). 1,000 tested, 2% active. AID 743019, 2013;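 active = rising signal whose fitted curve reaches the 0.54 level within the top valid dose, showing a melting point, actives reach about 13 µM in these data; inactive = the rest, including activity in the opposite direction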; also: value is where the raw curve crosses a fixed level and not half-maximal
AlphaScreen intf – AlphaScreen signal interference counter-screen, dose response, artefact control, biochemical, cherry-picked samples, luminescence; shares compounds with AF4-AF9 inh; AC50, µM (doses to about 12 µM); 530 tested, 45% active; cut-off not given, nearly all actives have AC50 up to about 14 µM
Hits are given with their value; - = inactive; ? = inconclusive; . = no result shown; ! = not confirmed by another sample. Shown are actives, neighbours in structure and some others; about 4.3% of the full set was active somewhere.

SMILES	AF4-AF9 inh	FGF22 binding-1	esBAF inh	MITF TRPM1 HTS	Wnt act	SMARCA2 activ	AlphaScreen intf	others
COc1cc2c(c(OC)c1OC)-c1ccc(O)c(=O)cc1[C@@H](N)CC2	48.2	-	-	-	-	-	7.58µM
CN(C)c1ccc(/C=C/C=C/c2sc3ccccc3[n+]2C)cc1	61.3	-	.	.	-	-	3.66µM
O=C(Cc1ccccn1)N1CC2(C1)[C@@H](c1ccccc1)[C@@H](CO)N2Cc1ccccn1	-	-	.	.	.	.	.
NC(N)=N/N=C/c1cn(-c2ccccc2)nc1-c1cccs1	30.8	-	.	-	-	-	-
COC(=O)[C@H]1[C@H](CO)[C@H]2Cn3c(cccc3=O)[C@@H]1N2C(=O)C1CCC1	-	-	-	.	.	.	.
O=C(CCN1CC1)OCCOC(=O)CCN1CC1	?	-	-	-	-	-	-
Cc1ccc(S(=O)(=O)N(C)C[C@@H]2Oc3cc(Br)ccc3S(=O)(=O)N([C@@H](C)CO)C[C@H]2C)cc1	-	2.2	-	.	.	.	.	FGF22 binding-2=-;SYPRO no-protein=-
N/C(=N\[N+](=O)[O-])N1CCN(C(=O)c2ccccc2)CC1	-	-	.	.	-	-	.
CC[n+]1c(/C=C/N(C)c2ccccc2)sc2ccc(Cl)cc21	.	.	-	-	-	-	.
CC[n+]1c(/C=C/C=C/c2ccc(N(C)C)cc2)sc2ccccc21	86.1	-	.	.	-	-	1.02µM
CC1(C)CC(Nc2ccc(Nc3ccccc3)cc2)CC(C)(C)N1	76.1	-	.	-	-	-	12.6µM
CCCNC(=O)[C@H]1[C@H](CO)[C@H]2Cn3c(cccc3=O)[C@@H]1N2CCC	-	-	-	.	.	.	.
CN(C)c1ccc(Cc2ccc(N(C)C)cc2)cc1	46.3	-	-	.	-	-	9.35µM
CN(C)c1ccc(/C=C/c2cc[n+](C)c3ccccc23)cc1	41.0	-	-	-	-	-	2.9µM
Cc1ccc(OC(=O)N(C)C[C@@H]2OCc3cnnn3CCCC(=O)N([C@@H](C)CO)C[C@H]2C)cc1	-	-	-	.	-	-	.
CCN(CC)c1ccc(C(=C2C=CC(=[N+](CC)CC)C=C2)c2ccccc2)cc1	75.8	-	.	-	-	-	1.06µM
Cc1ccc(S(=O)(=O)N(C)C[C@H]2Oc3cc(Br)ccc3S(=O)(=O)N([C@H](C)CO)C[C@@H]2C)cc1	-	1.6!	-	.	-	-	.	FGF22 binding-2=-;SYPRO no-protein=10.1µM
CN(C)c1ccc([P+](=O)c2ccc(N(C)C)cc2)cc1	-	-	.	-	-	-	.
CN1C2CCC1CC(OC(=O)CCN1CCCC1)C2 (stereo not drawn)	-	.	-	-	-	-	.
COC(=O)[C@@H]1[C@@H](CO)[C@@H]2Cn3c(ccc(C4=CCCCC4)c3=O)[C@H]1N2C(=O)CC1CC1	-	-	-	.	.	.	.
O=C(Cc1ccccc1)N1CC2(C1)[C@H](c1ccccc1)[C@H](CO)N2Cc1cccc(Cl)c1	-	-	.	.	.	.	.
COc1c(O)cc2c(c1OC)-c1ccc(OC)c(=O)cc1C(NC(C)=O)CC2 (stereo not drawn)	-	-	.	.	-	-	.
